HT1080 IDH1KD tx: toxicity to HT-1080 IDH1 knockdown cells (counter line). Potency, µM (highest dose often 46.1 µM), for the others: at the highest dose activity, negative = toxicity, hits mostly cytotoxic. HT-1080 IDH1 knockdown viability, ATP luminescence, 48 h. hit rate 2% among 360,000;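 note: 0% = DMSO wells and -100% = cell-free medium wells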
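After a 2 h attachment period, IDH1KD HT-1080 cells took pin-transferred compound for 48 h at 37 °C; ATP-based luminescence after 10 min room-temperature reagent incubation reported viability.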
HT1080-NT tox: kills 2HG-producing HT-1080-NT fibrosarcoma cells. HT-1080-NT fibrosarcoma viability, CellTiter-Glo ATP luminescence, 48 h. Potency, µM (series often up to 46.1 µM), inactives show top-dose activity, negative = less viability, most hits filed as cytotoxic. hit rate 1.6% among 360,000. AID 686970;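 note: NT is the 2HG producing partner of a matched IDH1 knockdown line; 0% = DMSO-treated cells and -100% = media-only wells without cells; nearly all actives have a fitted effect of over 55% in size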
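Compounds were tested in concentration-response format on HT-1080-NT cells for 48 hours at 37 degrees C. Cell viability came from CellTiter-Glo luminescence; curves were classified by r2, response magnitude and activity.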
KB-3-1 tox: kills parental KB-3-1 adenocarcinoma cells | AID 1347075 | hit rate 1.4% among 400,000 | KB-3-1 viability, CellTiter-Glo ATP luminescence, 72 h | Potency, µM (doses to about 46.1 µM), hits mostly cytotoxic; note: % is set by controls: 0 for no effect and ±100 for the full control effect; nearly all actives have a fitted effect of over 60% in size
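72 h, 37 °C compound treatment of KB-3-1 parental cells; CellTiter-Glo added, 10 min, luminescence read. Data corrected against DMSO-only plates and normalized before curve fitting.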
SW480 rereplic: DNA re-replication induction in SW480 cells | SW480 DNA re-replication, Hoechst DNA content imaging, 48 h | Potency, µM (series often up to 46.1 µM), without a hit: at the top dose re-replication activation, hits mostly activators | hit rate 1.8% among 340,000; note: % of control where 0% means no effect; nearly all actives have a fitted effect of over 55% in size
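Compounds, transferred as 23 nL by pin tool, were incubated with cells for 48 hr; DNA content per nucleus was then quantified by Hoechst staining and fluorescence plate imaging.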
KB-V1 cytotox: KB-V1 MDR subline cytotoxicity; KB-V1 MDR cells viability, CellTiter-Glo, 72 h; Potency, µM (series often up to 46.1 µM), hits mostly cytotoxic; hit rate 3.4% among 400,000; note: % is set by controls: 0 for no effect and ±100 for the full control effect; nearly all actives have a fitted effect of over 60% in size
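Cytotoxicity via CellTiter-Glo luminescence after 72 h compound exposure at 37 degrees C. Cells: drug-selected KB-V1 line, DMEM phenol-red free plus 10% FBS. Compounds tested at multiple concentrations; normalized data fitted to concentration-effect curves.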
MCF10A rereplic: induces DNA re-replication in MCF 10a normal breast cells; MCF 10A DNA re-replication, Hoechst nuclear intensity, 48 h; Potency, µM (top dose mostly 46.1 µM), for the others: at the top dose activity, positive = re-replication, hits mostly activators; hit rate 2.9% among 350,000; AID 624296; note: % of control where 0% means no effect; nearly all actives have a fitted effect of over 50% in size
The depositor's hits bear a star. Rows were chosen to be rich in hits. Some 8% of all compounds tested hit in one or more screens of this group. Calls come from the whole dose curve; as a rule, active = well fitted curve in the direction sought with a large enough effect; inconclusive = small, poorly fitted or top-dose-only effect, or another doubt; inactive = no such curve, though single readings can be large; an effect the other way counts as inactive or inconclusive. Potency is the fitted concentration of half-maximal effect.

c1ccc(-c2oc3ncnc(NCCCn4ccnc4)c3c2-c2ccccc2)cc1 was read as HT1080 IDH1KD tx inconclusive, HT1080-NT tox inconclusive, KB-3-1 tox inactive, SW480 rereplic 12%, KB-V1 cytotox inactive and MCF10A rereplic inconclusive.
Cc1ccc(C)c(N2CCN(C(=O)c3ccc(Cn4c(=S)[nH]c5ccc(N6CCOCC6)cc5c4=O)cc3)CC2)c1 was read as HT1080 IDH1KD tx 7%, HT1080-NT tox -1%, KB-3-1 tox inactive, SW480 rereplic 22%, KB-V1 cytotox inactive and MCF10A rereplic 5.8µM*.
Cc1ccccc1COC(=O)c1cc([N+](=O)[O-])ccc1N1CCOCC1 was read as HT1080 IDH1KD tx inconclusive, HT1080-NT tox inconclusive, KB-3-1 tox inconclusive, SW480 rereplic inconclusive, KB-V1 cytotox inactive and MCF10A rereplic inconclusive.
`CCOC(=O)c1cc2c(=O)n3ccccc3nc2n(Cc2ccco2)c1=NC(=O)c1cc(C)cc(C)c1` gave KB-3-1 tox inactive and KB-V1 cytotox inactive.
For CC(C)CC(=O)Nc1nc2nc(-c3ccccc3)cc(=O)n2[nH]1 the results were KB-3-1 tox inactive and KB-V1 cytotox inconclusive.
`Cc1ccc(Cl)cc1NC(=O)CN(C)S(=O)(=O)c1ccc2c(c1)n(C)c(=O)c(=O)n2C` gave KB-3-1 tox inactive and KB-V1 cytotox inactive.
Screening Cn1c(CSc2ccccc2)c(C#N)c2ccccc21 returned HT1080 IDH1KD tx -26%, HT1080-NT tox -2%, KB-3-1 tox inactive, SW480 rereplic -4%, KB-V1 cytotox 16µM* and MCF10A rereplic -5%.
`O=C(Nc1sc2c(c1CN1CCOCC1)CCC2)c1ccc(F)cc1` gave HT1080 IDH1KD tx 8%, HT1080-NT tox 8%, KB-3-1 tox inactive, SW480 rereplic -5%, KB-V1 cytotox 2.1µM* and MCF10A rereplic 3%.
`Cc1ccc2nc(C)cc(Nc3ccc([N+](=O)[O-])cc3)c2c1` gave HT1080 IDH1KD tx inconclusive, HT1080-NT tox -13%, KB-3-1 tox inconclusive, SW480 rereplic 9.2µM*, KB-V1 cytotox inactive and MCF10A rereplic 2.9µM*.
Screening Cc1ccc(NS(=O)(=O)c2cc3c(cc2Cl)NC(=O)C3)cc1C returned KB-3-1 tox inactive and KB-V1 cytotox inactive.
`CCCCNC(=O)c1c(N)[nH]c(C(=O)c2ccccc2)c1-c1ccccn1` gave HT1080 IDH1KD tx -2%, HT1080-NT tox -3%, KB-3-1 tox inconclusive and KB-V1 cytotox 21µM*.
O=C(Nc1nc2c(F)cccc2s1)c1ccc2c(c1)OCCO2 was read as KB-3-1 tox inactive and KB-V1 cytotox inactive.
`NC1=NC(=Nc2ccc(Cl)cc2)c2ccccc21` gave HT1080 IDH1KD tx inconclusive, HT1080-NT tox -29%, KB-3-1 tox inactive, SW480 rereplic -9%, KB-V1 cytotox inactive and MCF10A rereplic inconclusive.
For C[C@@H](NCCc1ccc(O)cc1)[C@@H](O)c1ccc(O)cc1 the results were HT1080 IDH1KD tx 5%, HT1080-NT tox 16%, KB-3-1 tox inconclusive, SW480 rereplic -32%, KB-V1 cytotox inactive and MCF10A rereplic inconclusive.
`CC(C)C(=O)Nc1cccc(NC(=S)NC(=O)c2ccc(Cl)cc2)c1` gave HT1080 IDH1KD tx inconclusive, HT1080-NT tox inconclusive, KB-3-1 tox inconclusive, SW480 rereplic 6%, KB-V1 cytotox 2.9µM* and MCF10A rereplic inconclusive.
CCn1c(SCC(=O)NC2CCCCC2)nc2c(c1=O)SC(C)C2 (centres undefined) was read as HT1080 IDH1KD tx 4%, HT1080-NT tox -5%, KB-3-1 tox inactive, SW480 rereplic -2%, KB-V1 cytotox 2.3µM* and MCF10A rereplic 0%.
